Bim-Bcl-XL: disrupts Bim peptide binding to human Bcl-XL | Q07817 | bead flow cytometry, fluorescence | inhibition, % at 10 µM | 0.04% of 190,000 active | AID 1007
Bim-Bfl-1: inhibitors of Bim-Bfl-1 interaction, human. Bead-based flow cytometry, Bim-Bfl-1 binding inhibition. inhibition, % at 10 µM. 0.12% of 190,000 active
Wee1 degr inh: blocks degradation of human Wee1 kinase. 1.2% of 220,000 active. P30291. AID 1321. reporter increase, % at 5 µM. HeLa Luc-Wee1K328M stability, luciferase luminescence; 100% = proteasome inhibitor MG132 effect;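 active = activation above the mean of all tested compounds plus 3 SD, set per screening run, cut at about 8.8% in these data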;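 also: cells exposed to compound for 20 h before luminescence read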
Bim-Bcl-2: disrupts Bim peptide binding to human Bcl-2; inhibition, % at 10 µM; 0.06% of 190,000 active; Bead-based flow cytometry, Bim peptide-Bcl-2 binding; P10415; in the data active = inhibition above about 40%
Target sequence (P10415 whole entry, looked up): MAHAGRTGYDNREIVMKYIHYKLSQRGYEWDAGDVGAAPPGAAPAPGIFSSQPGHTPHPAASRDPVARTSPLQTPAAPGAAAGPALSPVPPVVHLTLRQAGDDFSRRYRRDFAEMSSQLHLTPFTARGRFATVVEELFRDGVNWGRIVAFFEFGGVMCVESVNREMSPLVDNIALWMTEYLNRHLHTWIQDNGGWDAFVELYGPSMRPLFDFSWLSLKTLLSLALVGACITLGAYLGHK
Bcl-B Bim block: disrupts Bim peptide binding to human Bcl-B. Q9HD36. bead-based flow cytometry. inhibition, % at 10 µM. 0.073% of 190,000 active. AID 951
Target sequence (Q9HD36 whole entry, looked up): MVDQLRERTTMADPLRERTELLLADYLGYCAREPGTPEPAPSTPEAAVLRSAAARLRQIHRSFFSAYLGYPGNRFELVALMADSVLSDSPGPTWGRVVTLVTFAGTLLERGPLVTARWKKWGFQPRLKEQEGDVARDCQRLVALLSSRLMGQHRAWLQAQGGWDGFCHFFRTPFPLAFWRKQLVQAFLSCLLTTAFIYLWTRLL
Bcl-W Bim block: disrupts Bim peptide binding to human Bcl-W | Q92843 | bead-based flow cytometry | inhibition, % at 10 µM | 0.02% of 190,000 active | AID 952;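 also: higher means less fluorescent Bim peptide bound to Bcl-W beads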
Target sequence (Q92843 whole entry, looked up): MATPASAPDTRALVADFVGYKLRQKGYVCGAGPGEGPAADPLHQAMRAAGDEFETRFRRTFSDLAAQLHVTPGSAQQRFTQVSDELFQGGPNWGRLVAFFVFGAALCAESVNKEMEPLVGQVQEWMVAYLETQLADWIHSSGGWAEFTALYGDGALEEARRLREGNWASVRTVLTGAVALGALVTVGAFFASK
Wee1 degr conf: human Wee1 degradation inhibition, confirmation. shares compounds with Wee1 degr inh. HeLa Luc-Wee1K328M degradation, luminescence; vehicle 0%, proteasome-blocked wells 100%. activation, % at 5 µM. 4% of 1,100 active; in the data active = activation above about 8.9%
Each line names hits and unclear results; the compound was inactive in the other large screens (follow-up assays come after a bar, where shown). Hits are enriched below; roughly 1.4% of the tested compounds scored in any of these assays. Rule as the data show it, unless noted: active = inhibition above about 40%.

Cn1c(C(=O)Nc2ccc3c(c2)OCCO3)cc2sccc21	Wee1 degr inh 16 | Wee1 degr conf inactive
O=C(/C(=C/O)N=Nc1ccccc1)c1cccs1	Wee1 degr inh 11 | Wee1 degr conf inactive
O=C(Nc1ccccc1)C1Cc2ccccc2CN1C(=O)c1ccco1 (stereo not drawn)	none
CCOC(=O)c1[nH]c(C)c(CN(C(C)=O)c2ccc(OCC)cc2)c1C	Wee1 degr inh 13 | Wee1 degr conf inactive
Cn1c(=O)c2c(nc(N3CCN(c4ccccc4)CC3)n2CCCc2ccccc2)n(C)c1=O	none
O=C(Nc1ccn(-c2ccccc2)n1)c1ccc(S(=O)(=O)N2CCCCCC2)cc1	none
CC1(C)CC(=O)C(C(c2ccncc2)C2C(=O)CC(C)(C)CC2=O)C(=O)C1	Wee1 degr inh 13 (no result: Bim-Bcl-XL, Bim-Bfl-1, Bim-Bcl-2, Bcl-B Bim block, Bcl-W Bim block) | Wee1 degr conf inactive
O=C(O)CCCN=Cc1c(O)c2ccccc2oc1=O	none
CC1CC(C)CN(C(=S)SCc2nc(N)nc(Nc3ccccc3)n2)C1 (stereo not drawn)	Wee1 degr inh 12 (no result: Bim-Bcl-XL, Bim-Bfl-1, Bim-Bcl-2, Bcl-B Bim block, Bcl-W Bim block) | Wee1 degr conf inactive
Cc1noc(NS(=O)(=O)c2ccc(N/C=C\C(=O)c3ccc(Br)cc3)cc2)c1C	none
C=CCc1cccc2cc(C(=O)NC3CCCCC3)c(=O)oc12	Wee1 degr inh 17 | Wee1 degr conf inactive
CC1CCCCN1C(=O)c1cc2nc(-c3ccccc3)cc(-c3ccccc3)n2n1 (stereo not drawn)	none
CCCCNS(=O)(=O)c1ccc2nc(-c3cccnc3)cc(C(=O)NC(C)C)c2c1	Wee1 degr inh 19 | Wee1 degr conf inactive
CCC(C)(C)NC(=O)C(c1ccncc1)N(C(=O)Cn1nnc2ccccc21)c1cc2c(cc1C(C)=O)OCO2 (stereo not drawn)	Wee1 degr inh 14 | Wee1 degr conf inactive
OC(COc1ccccc1)Cn1c2ccccc2c2ccccc21 (stereo not drawn)	none
COc1ccc(CNC(=O)Nc2ccc3c(c2)N(C)C(=O)CS3)cc1	none
COc1cc(O)oc1C=Nc1ccc(C(=O)O)cc1	none
CCN(CC)CCNC(=O)COc1ccc(Cl)cc1Cl	Wee1 degr inh 11 | Wee1 degr conf inactive
O=[N+]([O-])c1ccc(/C=C/c2ccncc2)cc1	Wee1 degr inh 18 (no result: Bim-Bcl-XL, Bim-Bfl-1, Bim-Bcl-2, Bcl-B Bim block, Bcl-W Bim block) | Wee1 degr conf inactive
CCCCNCCCOc1ccc(C)cc1Br	none
Cc1ccc(/C=C/C(=O)c2ccc(O)cc2)cc1	Wee1 degr inh 17 (no result: Bim-Bcl-XL, Bim-Bfl-1, Bim-Bcl-2, Bcl-B Bim block, Bcl-W Bim block) | Wee1 degr conf inactive
CN(C)c1ccc(C(CNC(=O)c2ccccc2F)c2c[nH]c3ccccc23)cc1 (stereo not drawn)	none
COC(=O)c1ccc(NC(=O)CSc2ccccn2)cc1	Wee1 degr inh 15 | Wee1 degr conf inactive
Cc1ccc(S(=O)(=O)N2CCCCC2)cc1NC(=O)c1ccccn1	none (no result: Bim-Bcl-XL, Bim-Bfl-1, Bim-Bcl-2, Bcl-B Bim block, Bcl-W Bim block)
S=c1[nH]nc(-c2ccc(Cl)cc2)n1CCCN1CCOCC1	none
COc1ccc(/C=C/C(=O)NC(=S)NNC(=O)c2cccnc2)cc1	Wee1 degr inh 17 | Wee1 degr conf inactive
Cc1c(C(=O)N2CCc3ccccc32)oc2ccccc12	Wee1 degr inh 11 | Wee1 degr conf inactive
O=C(NCc1cccs1)C1CCC(CNS(=O)(=O)c2ccccc2)CC1 (stereo not drawn)	Wee1 degr inh 12 | Wee1 degr conf inactive
CCOc1ccccc1NC(=O)CCN1CCN(S(=O)(=O)c2ccc(Br)cc2)CC1	none
O=C(C1=C[C@H](c2ccc(Br)cc2)C[C@H](OCCCCO)O1)N1CCN(Cc2ccccc2)CC1	none
COc1ccc(C2c3ccc(O)cc3Oc3ncn(Cc4ccccc4)c(=N)c32)cc1OC (stereo not drawn)	Wee1 degr inh 19 (no result: Bim-Bcl-XL, Bim-Bfl-1, Bim-Bcl-2, Bcl-B Bim block, Bcl-W Bim block) | Wee1 degr conf inactive
Nc1c(S(=O)(=O)c2ccccc2)cnc2c(-c3ccc(F)cc3)cnn12	none
O=C(CCn1c(=O)oc2ccccc21)NCCC1=CCCCC1	Wee1 degr inh 17 (no result: Bim-Bcl-XL, Bim-Bfl-1, Bim-Bcl-2, Bcl-B Bim block, Bcl-W Bim block) | Wee1 degr conf inactive
O=C(c1ccc(Br)o1)N1CCc2ccccc21	Wee1 degr inh 13 | Wee1 degr conf inactive
CN(C)c1ccc(C(CNS(=O)(=O)c2ccc(F)c(F)c2)c2c[nH]c3ccccc23)cc1 (stereo not drawn)	Wee1 degr inh 11 | Wee1 degr conf inactive
COc1ccc2[nH]c(-c3ccccc3)cc2c1	none (no result: Bim-Bcl-XL, Bim-Bfl-1, Bim-Bcl-2, Bcl-B Bim block, Bcl-W Bim block)
CCC(C)c1ccc(NC(=S)NCc2ccccc2OC)cc1 (stereo not drawn)	Wee1 degr inh 17 | Wee1 degr conf inactive
COc1ccc(C2(C(=O)Nc3ccc(C(=O)N4CCOCC4)cc3)CCOCC2)cc1	none
O=C(NC1CCCCCC1)C1Cc2ccccc2CN1C(=O)c1ccco1 (stereo not drawn)	Wee1 degr inh 21 | Wee1 degr conf inactive
COc1ccc(C(=O)NNC2=NCCCCC2)cc1	none
O=C(N/N=C/c1ccc2ncccc2c1)c1ccco1	Wee1 degr inh 13 | Wee1 degr conf inactive
O=C(Nc1ccc(N2CCOCC2)cc1)C1(c2ccc(Cl)cc2)CCC1	none
Cc1ccnc(NC(=O)c2cc3ccccc3oc2=O)c1	Wee1 degr inh 13 | Wee1 degr conf inactive
Clc1cccc(NCc2ccccc2)n1	Wee1 degr inh 27 | Wee1 degr conf inactive
COc1ccc(OC)c(N2CC(O)=C(c3nc4ccccc4s3)C2=N)c1	none
CCCCNCCCOc1cccc(Cl)c1Cl	Wee1 degr inh 11 | Wee1 degr conf inactive
CCC(C)NC(=O)Cn1cnc2sc(C)c(S(=O)(=O)N3CCN(c4ncccn4)CC3)c2c1=O (stereo not drawn)	Wee1 degr inh 16 | Wee1 degr conf inactive
CCOC(=O)C1(Cc2cccc(OC)c2)CCN(CC2CC=CCC2)CC1 (stereo not drawn)	Wee1 degr inh 12 | Wee1 degr conf inactive
CC(C)Cc1cc(CN2CCCC(CO)(Cc3cccc(Cl)c3)C2)[nH]n1 (stereo not drawn)	none
Cc1ccc(-n2nnc3c(=O)n(CC(=O)N4CCOCC4)cnc32)cc1	Wee1 degr inh 12 | Wee1 degr conf inactive
COc1ccc(-n2nc([N+](=O)[O-])c(=NCCc3ccc(Cl)cc3)n2O)cc1	none
CCOc1ccc(CN2CCN(C3CCSCC3)CC2CCO)cc1 (stereo not drawn)	none
Cc1ccc(OCC(O)Cn2c(=N)n(CCN3CCCCC3)c3ccccc32)cc1 (stereo not drawn)	none
CC(=O)c1sc(NC(=O)c2ccccc2F)nc1-c1ccccc1	Wee1 degr inh 14 | Wee1 degr conf inactive
CC(C)CC(=O)N=Nc1c(O)[nH]c2ccccc12	none
COC(=O)c1ccc(C)c(NC(=O)CN(c2ccccc2)S(=O)(=O)N(C)C)c1	none
CCN(CC)CCCN1CC(O)=C(c2nc3ccccc3s2)C1=N	none
COc1ccc(C2=NN(S(=O)(=O)c3ccccc3)C(c3ccccc3)C2)cc1 (stereo not drawn)	Wee1 degr inh 11.2 (no result: Bim-Bcl-XL, Bim-Bfl-1, Bim-Bcl-2, Bcl-B Bim block, Bcl-W Bim block) | Wee1 degr conf inactive
CCOC(=O)c1c(C)[nH]c(C(=O)CSc2nnc(-c3ccncc3)n2CC)c1C	none
O=C1OC(c2ccco2)=N/C1=C\c1ccc(-c2cccc(C(F)(F)F)c2)o1	none
COc1cc(-c2nc3ccccn3c2/N=C/c2ccccc2)ccc1O	Wee1 degr inh 68 | Wee1 degr conf inactive
CCNC(=O)NC(=O)COC(=O)CCCSc1nc2ccccc2s1	none
